Of roughly 7,900 targets only a part is listed; those with a hit were picked by preference. About 0.6% of all pairs of compound and target were hits. Unmarked numbers belong to inactive results.
Experiments:
Experiment in all cases: log2 fold change, soluble protein after heating vs DMSO (PISA); higher = thermal stabilisation; K562 cells, 10 uM, 30 min; active = over 0.2 and 3.5 SD of the protein, either way, in both replicates (recomputed)
IRAK-1-4 Inhibitor I = compound: C1COCCN1CCN2C3=CC=CC=C3N=C2NC(=O)C4=CC(=CC=C4)[N+](=O)[O-] [IRAK-1-4 Inhibitor I]
How it was run: (§1)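 Quantification of soluble protein used TMTpro 16plex LC-MS/MS, with channel sums equalised. Samples were the supernatant after 21,000xg for 90 min of pooled aliquots from K562 cells (2×10^6 cells/mL) treated with 10 μM compound for 30 min, heated for 3 min over 48°C-58°C, and extracted in PBS with 0.5% NP-40 at 4°C. Values, from duplicates, describe thermal stability against control samples on a log2 fold-change scale.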

ibrutinib = compound: C=CC(=O)N1CCC[C@@H](n2nc(-c3ccc(Oc4ccccc4)cc3)c3c(N)ncnc32)C1 [ibrutinib]
How it was run: as §1

[1] = compound: CC(=O)c1cnc2ccc(-c3cc(Cl)c(O)c(Cl)c3)nc2c1N[C@H]1CC[C@H](CN(C)C)CC1
How it was run: as §1

ralimetinib = compound: CC(C)(C)Cn1c(N)nc2ccc(-c3[nH]c(C(C)(C)C)nc3-c3ccc(F)cc3)nc21 [ralimetinib]
How it was run: as §1

[2] = compound: CC(C)(O)CC(=O)NCCn1ccc2ncnc(Nc3ccc(Oc4cccc(C(F)(F)F)c4)c(Cl)c3)c21
How it was run: as §1

[3] = compound: CC(C)C1=C2N=C(C=C(N2N=C1)NCC3=CC=CC=C3)NCCCCCCN
How it was run: as §1

[4] = compound: CC(C)C[C@@H](C=O)NC(=O)[C@H](CC(C)C)NC(=O)[C@H](CC(C)C)NC(=O)OCc1ccccc1
How it was run: as §1

pinometostat = compound: CC(C)N(C[C@H]1O[C@@H](n2cnc3c(N)ncnc32)[C@H](O)[C@@H]1O)[C@H]1C[C@@H](CCc2nc3cc(C(C)(C)C)ccc3[nH]2)C1 [pinometostat]
How it was run: as §1

[5] = compound: CC1=C(C(CC(=O)N1)C2=CC=C(C=C2)C(F)(F)F)C(=O)NC3=C(C=C4C(=C3)C=NN4)F
How it was run: as §1

[6] = compound: CC1=C(C2=C(C=C1)C(=O)C3=CC=CC=C3N2CCCN)C
How it was run: as §1

[7] = compound: CC1=C(C=C(C=C1)NC(=O)C2=CC(=CC=C2)C(C)(C)C#N)NC3=CC4=C(C=C3)N=CN(C4=O)C
How it was run: as §1

[8] = compound: CC1=C(C=C(C=C1)NC(=O)C2=CC(=CC=C2)N(C)C)NC(=O)C3=CC=C(C=C3)O
How it was run: as §1

[9] = compound: CC1=CC=C(C=C1)SC2=C3C=C(SC3=CN=C2)C(=O)N
How it was run: as §1

[10] = compound: CC1=NC(=CC=C1)C2=C(N=C(N2)C(C)(C)C)C3=CC4=NC=CN=C4C=C3
How it was run: as §1

Nexturastat A = compound: CCCCN(Cc1ccc(C(=O)NO)cc1)C(=O)Nc1ccccc1 [Nexturastat A]
How it was run: as §1

vemurafenib = compound: CCCS(=O)(=O)Nc1ccc(F)c(C(=O)c2c[nH]c3ncc(-c4ccc(Cl)cc4)cc23)c1F [vemurafenib]
How it was run: as §1

[11] = compound: CCCS(=O)(=O)Nc1ccc(F)c(C(=O)c2c[nH]c3ncc(Cl)cc23)c1F
How it was run: as §1

[12] = compound: CCCc1cc(C)[nH]c(=O)c1CNC(=O)c1cc(-c2ccnc(N3CCN(C)CC3)c2)cc2c1cnn2C(C)C
How it was run: as §1

givinostat = compound: CCN(CC)Cc1ccc2cc(COC(=O)Nc3ccc(C(=O)NO)cc3)ccc2c1 [givinostat]
How it was run: as §1

barasertib = compound: CCN(CCCOc1ccc2c(Nc3cc(CC(=O)Nc4cccc(F)c4)[nH]n3)ncnc2c1)CCOP(=O)(O)O [barasertib]
How it was run: as §1

Sequence of UniProt Q92544 (Q92544 whole entry, looked up): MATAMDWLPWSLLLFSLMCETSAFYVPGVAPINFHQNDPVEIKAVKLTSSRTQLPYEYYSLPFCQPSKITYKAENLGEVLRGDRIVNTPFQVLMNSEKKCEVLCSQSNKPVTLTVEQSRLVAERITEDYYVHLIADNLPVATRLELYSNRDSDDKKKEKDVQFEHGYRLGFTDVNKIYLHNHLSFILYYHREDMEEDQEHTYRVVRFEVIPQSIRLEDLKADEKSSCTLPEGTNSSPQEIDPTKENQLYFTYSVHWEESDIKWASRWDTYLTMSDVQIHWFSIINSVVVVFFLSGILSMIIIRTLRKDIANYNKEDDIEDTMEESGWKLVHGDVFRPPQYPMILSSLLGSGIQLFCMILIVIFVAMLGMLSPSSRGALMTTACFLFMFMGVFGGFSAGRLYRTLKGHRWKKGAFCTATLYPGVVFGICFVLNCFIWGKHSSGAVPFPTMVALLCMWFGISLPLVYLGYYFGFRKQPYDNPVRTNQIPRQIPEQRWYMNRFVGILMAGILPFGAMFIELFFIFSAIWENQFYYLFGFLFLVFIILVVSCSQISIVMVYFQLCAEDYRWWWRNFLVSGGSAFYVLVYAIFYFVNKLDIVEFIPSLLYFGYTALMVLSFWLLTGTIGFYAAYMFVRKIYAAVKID
Sequence of UniProt Q5M775 (Q5M775 whole entry, looked up): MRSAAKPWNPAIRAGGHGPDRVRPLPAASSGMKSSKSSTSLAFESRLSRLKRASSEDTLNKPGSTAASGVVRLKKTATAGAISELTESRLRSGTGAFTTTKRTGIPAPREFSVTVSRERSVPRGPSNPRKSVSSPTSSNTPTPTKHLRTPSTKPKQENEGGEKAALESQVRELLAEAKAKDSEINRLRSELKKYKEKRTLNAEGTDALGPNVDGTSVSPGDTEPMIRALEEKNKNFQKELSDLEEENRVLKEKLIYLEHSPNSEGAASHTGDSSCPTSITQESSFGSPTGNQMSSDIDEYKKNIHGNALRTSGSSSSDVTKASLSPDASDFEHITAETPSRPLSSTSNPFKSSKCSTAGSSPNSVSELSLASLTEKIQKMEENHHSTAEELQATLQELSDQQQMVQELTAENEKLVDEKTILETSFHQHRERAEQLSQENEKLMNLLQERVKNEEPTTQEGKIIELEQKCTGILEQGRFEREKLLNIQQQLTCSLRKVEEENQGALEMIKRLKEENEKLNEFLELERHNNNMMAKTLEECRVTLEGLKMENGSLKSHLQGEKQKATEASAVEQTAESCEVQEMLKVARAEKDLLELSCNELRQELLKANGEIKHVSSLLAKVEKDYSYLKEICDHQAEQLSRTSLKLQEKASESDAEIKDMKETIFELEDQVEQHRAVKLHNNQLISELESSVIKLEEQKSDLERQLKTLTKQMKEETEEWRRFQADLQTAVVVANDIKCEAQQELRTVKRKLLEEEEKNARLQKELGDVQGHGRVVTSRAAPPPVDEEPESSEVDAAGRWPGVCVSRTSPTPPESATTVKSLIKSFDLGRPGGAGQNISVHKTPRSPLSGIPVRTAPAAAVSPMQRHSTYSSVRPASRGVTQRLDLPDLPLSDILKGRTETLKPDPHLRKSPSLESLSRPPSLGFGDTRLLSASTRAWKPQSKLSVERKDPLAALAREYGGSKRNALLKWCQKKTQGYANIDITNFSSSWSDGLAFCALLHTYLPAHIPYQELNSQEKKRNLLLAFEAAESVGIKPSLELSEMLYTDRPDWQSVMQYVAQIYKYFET
Sequence of UniProt Q02447 (Q02447 whole entry, looked up): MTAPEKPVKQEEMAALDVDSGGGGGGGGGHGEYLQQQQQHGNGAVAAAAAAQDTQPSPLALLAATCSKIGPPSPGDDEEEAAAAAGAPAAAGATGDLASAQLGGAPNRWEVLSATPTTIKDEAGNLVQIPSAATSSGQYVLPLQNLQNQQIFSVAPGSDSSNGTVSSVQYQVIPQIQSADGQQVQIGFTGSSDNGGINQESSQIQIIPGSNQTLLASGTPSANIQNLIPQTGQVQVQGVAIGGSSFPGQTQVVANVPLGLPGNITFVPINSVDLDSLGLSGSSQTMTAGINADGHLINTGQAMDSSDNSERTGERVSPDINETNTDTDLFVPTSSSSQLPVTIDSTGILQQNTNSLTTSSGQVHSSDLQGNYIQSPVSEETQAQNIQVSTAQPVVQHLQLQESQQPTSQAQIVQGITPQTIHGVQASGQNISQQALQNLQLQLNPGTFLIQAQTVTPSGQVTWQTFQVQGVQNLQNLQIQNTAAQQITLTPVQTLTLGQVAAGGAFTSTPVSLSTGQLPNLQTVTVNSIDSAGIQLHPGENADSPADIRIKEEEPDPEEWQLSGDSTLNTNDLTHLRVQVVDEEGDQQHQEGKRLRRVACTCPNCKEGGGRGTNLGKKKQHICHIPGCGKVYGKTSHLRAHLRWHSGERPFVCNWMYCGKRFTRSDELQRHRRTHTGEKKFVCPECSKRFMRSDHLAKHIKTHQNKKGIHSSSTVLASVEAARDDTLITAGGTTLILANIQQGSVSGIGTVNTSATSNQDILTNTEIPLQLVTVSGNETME
Sequence of UniProt Q8WU79 (Q8WU79 whole entry, looked up): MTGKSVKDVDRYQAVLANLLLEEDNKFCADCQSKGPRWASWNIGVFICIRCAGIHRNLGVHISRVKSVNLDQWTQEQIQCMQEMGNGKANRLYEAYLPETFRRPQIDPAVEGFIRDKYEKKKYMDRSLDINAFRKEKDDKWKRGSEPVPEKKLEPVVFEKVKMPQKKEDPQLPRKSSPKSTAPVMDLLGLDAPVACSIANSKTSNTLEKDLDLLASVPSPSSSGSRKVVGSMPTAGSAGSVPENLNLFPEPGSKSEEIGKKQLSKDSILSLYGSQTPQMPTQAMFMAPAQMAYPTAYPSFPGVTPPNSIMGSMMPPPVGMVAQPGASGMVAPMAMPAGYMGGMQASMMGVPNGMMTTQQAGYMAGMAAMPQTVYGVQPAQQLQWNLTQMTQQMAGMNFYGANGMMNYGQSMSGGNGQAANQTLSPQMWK
Sequence of UniProt Q16385 (Q16385 whole entry, looked up): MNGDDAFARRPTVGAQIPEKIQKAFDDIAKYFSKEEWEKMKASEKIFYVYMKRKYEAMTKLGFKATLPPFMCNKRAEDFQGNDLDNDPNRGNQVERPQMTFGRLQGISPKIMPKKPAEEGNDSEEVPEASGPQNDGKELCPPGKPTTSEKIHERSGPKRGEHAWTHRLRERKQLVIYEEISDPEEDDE
Sequence of UniProt Q16842 (Q16842 whole entry, looked up): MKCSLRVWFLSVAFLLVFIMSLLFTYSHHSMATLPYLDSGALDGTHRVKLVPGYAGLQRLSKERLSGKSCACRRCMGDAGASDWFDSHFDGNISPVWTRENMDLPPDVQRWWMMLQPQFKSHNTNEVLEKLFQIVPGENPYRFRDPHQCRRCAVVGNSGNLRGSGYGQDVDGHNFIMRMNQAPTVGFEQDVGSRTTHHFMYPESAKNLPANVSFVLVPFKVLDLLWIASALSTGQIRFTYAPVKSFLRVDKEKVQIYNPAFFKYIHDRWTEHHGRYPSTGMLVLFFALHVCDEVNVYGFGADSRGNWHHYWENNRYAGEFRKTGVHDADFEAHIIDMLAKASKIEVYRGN
Sequence of UniProt Q9H4L7 (Q9H4L7 whole entry, looked up): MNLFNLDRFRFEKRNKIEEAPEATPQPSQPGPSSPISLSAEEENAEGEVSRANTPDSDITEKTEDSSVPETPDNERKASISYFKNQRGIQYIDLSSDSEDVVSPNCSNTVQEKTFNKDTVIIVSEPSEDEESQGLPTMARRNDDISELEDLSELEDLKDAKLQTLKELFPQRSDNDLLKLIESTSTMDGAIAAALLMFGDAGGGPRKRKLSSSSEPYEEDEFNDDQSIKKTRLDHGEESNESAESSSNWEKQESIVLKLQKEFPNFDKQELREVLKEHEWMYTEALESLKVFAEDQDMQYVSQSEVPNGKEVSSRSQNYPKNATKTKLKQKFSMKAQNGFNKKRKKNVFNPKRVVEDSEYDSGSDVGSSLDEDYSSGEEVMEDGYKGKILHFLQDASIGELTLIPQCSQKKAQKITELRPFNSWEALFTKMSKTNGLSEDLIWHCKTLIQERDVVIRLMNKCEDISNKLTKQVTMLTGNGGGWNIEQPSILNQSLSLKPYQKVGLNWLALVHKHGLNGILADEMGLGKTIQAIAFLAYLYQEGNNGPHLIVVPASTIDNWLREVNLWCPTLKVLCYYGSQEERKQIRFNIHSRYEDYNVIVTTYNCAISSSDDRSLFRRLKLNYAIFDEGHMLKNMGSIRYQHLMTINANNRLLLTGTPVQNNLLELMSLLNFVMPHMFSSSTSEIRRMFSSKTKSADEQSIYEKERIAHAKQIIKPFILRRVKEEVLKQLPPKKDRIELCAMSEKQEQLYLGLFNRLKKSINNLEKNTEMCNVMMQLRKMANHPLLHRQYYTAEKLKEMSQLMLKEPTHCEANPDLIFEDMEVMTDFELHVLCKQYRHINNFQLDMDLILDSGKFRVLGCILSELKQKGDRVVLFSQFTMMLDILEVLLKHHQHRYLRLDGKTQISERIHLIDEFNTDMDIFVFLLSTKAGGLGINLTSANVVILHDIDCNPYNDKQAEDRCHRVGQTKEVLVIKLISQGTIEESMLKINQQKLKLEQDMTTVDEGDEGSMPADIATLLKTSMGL
Sequence of UniProt Q15208 (Q15208 whole entry, looked up): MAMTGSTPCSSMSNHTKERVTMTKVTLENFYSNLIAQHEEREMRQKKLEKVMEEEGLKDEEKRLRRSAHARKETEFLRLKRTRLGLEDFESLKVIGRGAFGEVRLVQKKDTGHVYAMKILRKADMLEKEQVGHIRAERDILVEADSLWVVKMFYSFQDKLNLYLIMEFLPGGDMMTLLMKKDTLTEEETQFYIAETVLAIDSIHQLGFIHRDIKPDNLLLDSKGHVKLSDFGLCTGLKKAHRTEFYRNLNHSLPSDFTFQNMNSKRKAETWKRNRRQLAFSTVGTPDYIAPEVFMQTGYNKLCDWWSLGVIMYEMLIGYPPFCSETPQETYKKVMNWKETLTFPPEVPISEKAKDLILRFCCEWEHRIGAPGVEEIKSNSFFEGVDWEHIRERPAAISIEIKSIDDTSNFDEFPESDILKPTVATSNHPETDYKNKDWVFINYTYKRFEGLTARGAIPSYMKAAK

Row | Target | log2 fold change (IRAK-1-4 Inhibitor I) | log2 fold change (ibrutinib) | log2 fold change [1] | log2 fold change (ralimetinib) | log2 fold change [2] | log2 fold change [3] | log2 fold change [4] | log2 fold change (pinometostat) | log2 fold change [5] | log2 fold change [6] | log2 fold change [7] | log2 fold change [8] | log2 fold change [9] | log2 fold change [10] | log2 fold change (Nexturastat A) | log2 fold change (vemurafenib) | log2 fold change [11] | log2 fold change [12] | log2 fold change (givinostat) | log2 fold change (barasertib)
1 | SSX2 (UniProt Q16385) | -0.038 | -0.004 | -0.006 | -0.03 | 0.022 | -0.044 | 0.123 | -0.065 | 0.021 | -1.33 (active) | 0.021 | -0.013 | 0.011 | 0.073 | -0.254 (active) | 0.046 | 0.035 | -0.016 | -0.099 | 0.018
2 | STARD3 (UniProt Q14849) | -0.075 | 0.23 | -0.033 | 0.033 | -0.075 | -0.429 (active) | 0.122 | 0 | 0.222 | -0.044 | 0.103 | 0.075 | -0.027 | 0.036 | -0.048 | 0.052 | -0.059 | 0 | 0.011 | 0.016
3 | ST3GAL2 (UniProt Q16842) | -0.183 | -0.105 | -0.115 | -0.009 | 0.119 | -0.12 | 0.066 | -0.031 | -0.037 | 0.046 | 0.064 | -0.054 | -0.216 | 0.066 | -0.012 | -0.032 | -0.013 | 0.212 | 0.078 | 0.112
4 | TM9SF4 (UniProt Q92544) | -0.006 | 0.008 | -0.016 | 0.031 | -0.006 | -0.033 | 0.029 | 0.016 | -0.015 | 0.077 | 0.084 | -0.022 | 0.014 | -0.012 | -0.029 | 0.031 | 0.073 | 0.034 | 0.054 | 0.004
5 | SP3 (UniProt Q02447) | -0.129 | 0.003 | -0.007 | 0 | 0.022 | -0.006 | 0.054 | 0.026 | 0.114 | 0.607 (active) | -0.008 | -0.126 | -0.041 | -0.058 | -0.003 | -0.038 | 0.012 | -0.052 | -0.219 | 0.011
6 | SRP72 (UniProt O76094) | -0.119 | -0.03 | -0.025 | 0.104 | -0.121 | -0.275 | 0.062 | 0.205 | -0.026 | -0.547 (active) | 0.024 | -0.01 | 0.034 | -0.009 | 0.171 | 0.037 | 0.09 | 0.046 | 0.143 | 0.078
7 | SPINDOC (UniProt Q9BUA3) | 0.029 | 0.089 | 0.017 | 0.084 | -0.01 | 0.103 | 0 | 0.075 | 0.093 | -0.24 | 0.157 | 0.037 | -0.074 | -0.139 | -0.014 | 0.113 | 0.11 | -0.013 | -0.127 | 0.129
8 | SUPT16H (UniProt Q9Y5B9) | -0.155 | -0.139 | -0.259 | -0.059 | -0.174 | -0.26 | 0.083 | 0.044 | -0.015 | -1.34 (active) | 0.082 | -0.081 | 0.01 | 0.102 | -0.019 | 0.186 | 0.093 | 0.061 | 0.223 | 0.187
9 | SUOX (UniProt P51687) | 0.123 | -0.007 | 0.003 | 0.012 | -0.022 | 0.042 | 0.013 | 0.016 | 0.039 | 0.02 | -0.012 | -0.002 | -0.007 | -0.334 (active) | -0.021 | -0.046 | -0.051 | 0.023 | -0.033 | 0.007
10 | TBC1D24 (UniProt Q9ULP9) | -0.025 | 0.022 | -0.415 (active) | -0.086 | -0.057 | -0.09 | -0.053 | 0.04 | 0.047 | 0.142 | -0.018 | -0.012 | 0.005 | 0.006 | -0.024 | 0.019 | 0.046 | -0.033 | 0.005 | -0.019
11 | STARD3NL (UniProt O95772) | 0.014 | -0.023 | -0.216 | 0.038 | -0.014 | -0.432 (active) | -0.036 | 0.013 | 0.007 | 0.062 | 0.01 | -0.002 | 0.056 | 0.076 | -0.12 | 0.02 | 0.048 | -0.021 | 0.009 | -0.027
12 | SMAP2 (UniProt Q8WU79) | 0.04 | -0.027 | 0.039 | 0.048 | -0.039 | 0.02 | 0.137 | 0.015 | -0.025 | 0.004 | -0.033 | -0.063 | 0.016 | -0.054 | 0.029 | 0.058 | 0.055 | 0.043 | 0.04 | 0.052
13 | SMARCAD1 isoform 2 (UniProt Q9H4L7) | -0.031 | -0.016 | 0.014 | -0.009 | -0.201 | -0.2 | 0.029 | -0.003 | -0.007 | 0.144 | 0.028 | -0.072 | -0.026 | 0.064 | -0.028 | 0.192 | 0.101 | 0.035 | 0.127 | 0.089
14 | SPECC1 (UniProt Q5M775) | 0.01 | -0.068 | -0.035 | -0.107 | 0.025 | 0.08 | 0.003 | -0.25 | 0.048 | -0.01 | -0.028 | -0.015 | 0.094 | -0.063 | -0.08 | -0.094 | -0.06 | -0.102 | 0.035 | 0.062
15 | SP1 (UniProt P08047) | 0.013 | 0.024 | 0.029 | -0.049 | -0.031 | -0.05 | 0.064 | 0.04 | 0.043 | -0.312 (active) | 0.023 | -0.068 | -0.067 | -0.033 | 0.034 | -0.017 | -0.069 | -0.018 | -0.114 | 0.011
16 | STK38 (UniProt Q15208) | 0.004 | -0.073 | -0.308 (active) | 0.101 | -0.085 | -0.089 | 0.016 | 0.058 | 0.038 | -0.026 | 0.099 | -0.054 | 0.013 | 0.004 | -0.062 | 0.091 | 0.12 | 0.049 | 0.048 | 0.022
